From PubChem BioAssay
Active and inactive are the calls of the source.

assay: basal 3T3-L1 adipocyte mitochondrial potential changes, profiling panel, cell-based, JC-1 fluorescence, 3T3-L1 adipocytes, 24 h, 100 nL compound (AID 1168); details: JC-1 mitochondrial fluorescence, higher = more signal, called active from +8 up or from −8 down; further: test concentration not given here

z-score, inactive:
COCCOC(=O)N1C(=O)[C@@]2(c3cc(C#CCC(C(=O)OC)C(=O)OC)ccc31)[C@H](c1ccc(O)cc1)N1[C@H](c3ccccc3)[C@H](c3ccccc3)OC(=O)[C@H]1[C@@H]2C(=O)N1CCc2cc(OC)c(OC)cc2C1 -0.291
C[C@]1(C(=O)O)c2ccccc2C(=O)N(Cc2cc(C(F)(F)F)cc(C(F)(F)F)c2)[C@H]1c1ccc(CO)cc1 -0.107
O=C(N1CCOCC1)[C@]1(CCS(=O)(=O)c2ccccc2)N=C(c2ccc(OCCCO)cc2)O[C@@H]1c1ccccc1 1.14
CC1(C)OB(/C=C\CC(OC(=O)c2ccncc2)c2ccccc2)OC1(C)C (stereo not given) -0.928
COC(=O)[C@]1(Cc2ccccc2CN=[N+]=[N-])N=C(c2ccc(OCCCO)cc2)O[C@@H]1c1ccccc1N=[N+]=[N-] -0.387
CC(C)(C)OC(=O)CC[C@@]1(C(=O)N2CCOCC2)N=C(c2ccc(OCCCO)cc2)O[C@@H]1c1ccccc1CN=[N+]=[N-] -0.506
COC(=O)[C@@]1(Cc2ccccc2)[C@H]2c3cc(C(=O)N(C)C)n(Cc4ccc(Cl)c(C(F)(F)F)c4)c3C[C@H]2CN1C(=O)c1ccccc1 -1.28
CN1C(=O)C2C(C1=O)C1C=C(CCCO)C2C(C2CC2)N1C (stereo not given) 0.693
CO[C@H]1O[C@H](CO)[C@@H](OC(=O)CCc2ccccc2)[C@@H]2OC(=O)[C@@H](Cc3ccc4ccccc4c3)C/C=C/C[C@H](Cc3ccc4ccccc4c3)C(=O)O[C@@H]12 0.945
C=C(C(=O)CC[C@@H](OC(=O)c1ccccc1-c1ccccc1C(=O)O)c1ccc(OCCO)cc1)C(C)C -1.2
[N-]=[N+]=NCc1ccccc1[C@H]1OC(c2ccc(OCCCO)cc2)=N[C@@]1(Cc1ccccc1N=[N+]=[N-])C(=O)O 0.0914
C=CCN1C(=O)[C@]2(O[C@H](CCO)[C@@H]([Si](C)(C)c3ccc(OC)cc3)[C@@H]2C)c2cc(N3C(=O)c4ccccc4Oc4ccccc43)ccc21 -0.599
CCOC(=O)C[C@H]1[C@H](OC(=O)c2ccc(-c3ccccc3)cc2)[C@@H](NC(=O)C2CCCCC2)c2cc(OCCCO)ccc2N1C(=O)Cc1ccc(OC)cc1 -0.199
C=CCNC(=O)[C@@H]1[C@H]2C(=O)O[C@H](c3ccccc3)[C@H](c3ccccc3)N2[C@H](c2ccc(OCCO)cc2)[C@@]12C(=O)Nc1ccc(C#CCNC(N)=O)cc12 -0.962
CC(C)Cc1ccc(CN2CC[C@@H](NC(=O)c3ccccc3)C2)cc1 0.343
CC(=O)NCCCC[C@@H]1NC(=O)[C@H]2C[C@@H](C(=O)NCCCCCN)[C@@H](c3ccc(O)cc3)N2C1=O -0.34
CCCNC(=O)[C@@]1(Sc2ccc(C)cc2)CC(=O)N(Cc2cc(C(F)(F)F)cc(C(F)(F)F)c2)[C@@H]1c1ccc(CO)cc1 0.196
Cc1ccc(S[C@]2(C(=O)NCc3ccccc3)CC(=O)N(Cc3ccccc3C(F)(F)F)[C@@H]2c2ccc(CO)cc2I)cc1 -0.841
CCc1cccc(NC(=O)O[C@H]2[C@H](OC(=O)Nc3ccccc3-c3ccccc3)[C@H](OC(=O)Nc3ccccc3-c3ccccc3)[C@@H](OC)O[C@@H]2CO)c1 -0.398
Cc1ccc(S[C@]2(C(=O)NCC(C)C)CC(=O)N(C(C)C)[C@@H]2c2ccc(CO)cc2I)cc1 0.953
COC(=O)C(CC#Cc1ccc2c(c1)[C@]1(C(=O)N2)[C@H](C(=O)N2CCCCCCC2)[C@H]2C(=O)O[C@H](c3ccccc3)[C@H](c3ccccc3)N2[C@@H]1c1ccc(OCCO)cc1)C(=O)OC -2.32
O=C1NC(=O)C2C1C=CC(C(O)C1CCCCC1)N2Nc1ccccn1 (stereo not given) -0.894
CN1C(=O)C2C=CC(C(O)c3ccc(I)cc3)N(N(c3ccccc3)c3ccccc3)C2C1=O (stereo not given) -1.67
COC(=O)[C@]1(Cc2ccccc2N=[N+]=[N-])N=C(c2ccc(OCCCO)cc2)O[C@@H]1c1ccccc1CN=[N+]=[N-] -1.07
COC(=O)[C@@]1(Cc2ccc(F)cc2)[C@H]2c3cc(C(=O)N(C)C)n(Cc4ccc(C(F)(F)F)nc4)c3C[C@H]2CN1C(=O)c1ccccc1 -0.602
C=C(CCCC)/C(=C/C[C@@H](OC(C)=O)c1ccc(OCCO)cc1)c1cc(C(=O)OC)ccc1OC -1.5
COc1ccc([Si](C)(C)[C@@H]2[C@@H](CC(=O)N3Cc4ccccc4C[C@H]3CO)O[C@]3(C(=O)N(Cc4ccc(I)cc4)c4ccccc43)[C@H]2C)cc1 0.124
C=CCNC(=O)[C@@H]1[C@H]2C(=O)O[C@H](c3ccccc3)[C@H](c3ccccc3)N2[C@H](c2ccc(O)cc2)[C@@]12C(=O)Nc1ccc(C#CC3=CCCCC3)cc12 1.38
COCCOC(=O)N1C(=O)[C@@]2(c3cc(C#CCCO)ccc31)[C@H](C(=O)N1CCN(c3ncccn3)CC1)[C@H]1C(=O)O[C@H](c3ccccc3)[C@H](c3ccccc3)N1[C@@H]2c1ccc(OCCO)cc1 0.0633
O=C1N(Cc2ccccc2)Cc2ccccc2C[C@@]12COC(c1ccc(OCCCO)cc1)=N2 0.172
[N-]=[N+]=NCc1ccccc1[C@H]1OC(c2ccc(OCCCO)cc2)=N[C@@]1(Cc1ccccc1N=[N+]=[N-])C(=O)N1CCOCC1 -0.866
CO[C@H]1O[C@H](CO)[C@@H](OC(=O)Nc2cccc(F)c2)[C@H](OC(=O)Nc2ccc3c(c2)OCO3)[C@@H]1OC(=O)Nc1ccc2c(c1)OCO2 -0.672
[N-]=[N+]=Nc1ccccc1C[C@@]1(C(=O)NCc2ccccc2)N=C(c2ccc(OCCCO)cc2)O[C@@H]1c1ccccc1 -0.739
C=C[C@H](C)[C@@H](OC(=O)Nc1ccc(SC)cc1)c1ccc(OCCO)cc1 -0.168
COc1ccc(C#Cc2ccc3c(c2)[C@]2(C(=O)N3)[C@H](c3ccccc3OCCO)N3[C@H](c4ccccc4)[C@H](c4ccccc4)OC(=O)[C@H]3[C@@H]2C(=O)NC[C@H](O)c2ccccc2)cc1 3.95
